Laboratory results published in PubChem BioAssay (EPA / NIEHS).
Results filed as inconclusive are left out. Some structures have more than one record in an assay (separate samples or runs), and their calls can disagree. The source made the active and inactive calls. Rule for the calls, unless noted: active = hit-call score of the fitted dose curve at least 0.9, where 1 is the maximum; inactive = score below 0.9.

Columns and labels:
[1] = target: Nuclear respiratory factor 1 (Homo sapiens) (UniProt Q16656); assay: ATG_NRF1_CIS: Attagene CIS-FACTORIAL HepG2 Assay for human Nuclear Respiratory Factor 1 (NRF1) Orphan Gene (AID 2282987); details: HepG2 NRF1 cis-element reporter, Attagene multiplex; actives raise or lower the signal
How it was run: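 Transcriptional reporter readout, one component of a 52-endpoint multiplexed HepG2 panel. Exposure 24 h; mRNA detected via RT-PCR and fluorescent capillary electrophoresis; fitting in both directions against DMSO.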

[2] = ATG_NFI_CIS: Attagene CIS-FACTORIAL HepG2 Assay for human Nuclear Factor I (NFI) (AID 2282989); details: HepG2 cis-regulatory reporter, NFI response element transcription; actives raise or lower the signal
How it was run: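 Transient MRTU transfection of HepG2 → 24 h chemical dosing → total RNA, oligo(dT) RT → PCR, 6-FAM primer extension, HpaI cut → capillary electrophoresis. Endpoint fitted bidirectionally relative to DMSO.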

[3] = ATG_NRF2_ARE_CIS: Attagene CIS-FACTORIAL HepG2 Assay for human Nuclear Factor Erythroid 2 Related Factor 2 (NFR2) response to Antioxidant Response Elements (ARE) (AID 2282992); details: HepG2 Attagene ARE/NRF2 reporter, transcription factor activity; actives raise or lower the signal;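 for AC50: reporter mRNA level measured by RT-PCR and capillary electrophoresis fluorescence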
How it was run: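 Endogenous transcription factor activity in human liver HepG2 cells is tracked via a cis-element-driven reporter within a multiplexed set. mRNA induction is read by RT-PCR and capillary electrophoresis after 24 h, with DMSO as baseline.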

[4] = ATG_Oct_MLP_CIS: Attagene CIS-FACTORIAL HepG2 Assay for human Octamer-Binding Transcription Factor (Oct) (AID 2282993); details: HepG2 Attagene cis-factorial Oct reporter, mRNA; actives raise or lower the signal
How it was run: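 Transient MRTU transfection of HepG2 → 24 h compound treatment → RNA isolation, reverse transcription, PCR → 6-FAM primer extension, HpaI digest → capillary electrophoresis. Activity fitted both directions against DMSO.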

[5] = target: Cellular tumor antigen p53 (Homo sapiens) (UniProt P04637); assay: ATG_p53_CIS: Attagene CIS-FACTORIAL HepG2 Assay for human p53 Transcription Factor (AID 2282994); details: HepG2 p53 cis-element reporter, Attagene mRNA; actives raise or lower the signal
How it was run: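 Steps: transfect HepG2 with multiplexed cis reporter constructs; dose chemicals 24 h; extract RNA, reverse-transcribe, PCR-amplify reporter sequences; FAM-label, HpaI-digest, resolve fragments by CE. Activity fitted both directions relative to DMSO.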

[6] = BSK_3C_TissueFactor: BioMAP Diversity Plus: 3C Assay for Tissue Factor Biomarker Activity (AID 2282997); details: BioMAP 3C HUVEC, tissue factor biomarker readout; actives raise or lower the signal
How it was run: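 Tissue Factor measured by ELISA, 24 h after treatment of primary HUVEC in the BioMAP 3C setting.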

[7] = BSK_3C_uPAR: BioMAP Diversity Plus: 3C Assay for Urokinase-type plasminogen activator receptor (uPAR) Biomarker Activity (AID 2282998); details: BioMAP 3C HUVEC, uPAR biomarker ELISA; actives raise or lower the signal
How it was run: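 ELISA readout of uPAR on human vascular endothelium (umbilical vein primary cells), taken 24 h after chemical dosing. Increases and decreases are both fitted relative to DMSO vehicle.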

[8] = BSK_3C_VCAM1: BioMAP Diversity Plus: 3C Assay for Vascular cell adhesion molecule 1 (VCAM1) Biomarker Activity (AID 2282999); details: BioMAP 3C HUVEC, VCAM1 ELISA, cytokine-stimulated; actives raise or lower the signal
How it was run: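 HUVEC primary cells, 24 h compound exposure; VCAM-1 by ELISA; gain/loss of signal fitted bidirectionally vs DMSO baseline.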

[9] = BSK_4H_Eotaxin3: BioMAP Diversity Plus: 4H Assay for Eotaxin 3 Biomarker Activity (AID 2283000); details: primary human endothelial cells (HUVEC); actives raise or lower the signal
How it was run: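 Eotaxin-3 (CCL26) levels were measured by ELISA in HUVEC primary cultures 24 h post-dosing. Gain or loss of signal was fitted in both directions, with DMSO serving as baseline and negative control.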

[10] = target: human Peroxisome Proliferator-activated Receptor alpha (PPARa), PPARA (gene 5465) (UniProt Q07869); assay: ATG_PPARa_TRANS: Attagene TRANS-FACTORIAL HepG2 Assay for human Peroxisome Proliferator-activated Receptor alpha (PPARa) (AID 2283001; active = hit-call score of the fitted dose curve at least 0.9, where 1 is the maximum)
How it was run: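 Transient HepG2 transfection, GAL4-UAS reporters, NR-Gal4 chimeras; 24 h compound exposure. Readout: reporter transcripts by RT-PCR, 6-FAM primer extension, HpaI digest, capillary electrophoresis. Positive direction vs DMSO baseline.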

[11] = target: human Peroxisome Proliferator-activated Receptor delta (PPARd), PPARD (gene 5467) (UniProt Q03181); assay: ATG_PPARd_TRANS: Attagene TRANS-FACTORIAL HepG2 Assay for human Peroxisome Proliferator-activated Receptor delta (PPARd) (AID 2283002; active = hit-call score of the fitted dose curve at least 0.9, where 1 is the maximum)
How it was run: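 HepG2 cells transiently transfected with GAL4-UAS multiplexed reporter units driven by exogenous chimeric NR-GAL4 proteins; 24 h compound exposure. Reporter mRNA measured by RT-PCR, 6-FAM primer extension, HpaI digestion and capillary electrophoresis; gain of signal fitted relative to DMSO.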

[12] = read-out: Intercellular Adhesion Molecule 1 (ICAM1), ICAM1 (gene 3383); assay: BSK_3C_ICAM1: BioMAP Diversity Plus: 3C Assay for Intercellular Adhesion Molecule 1 (ICAM1) Biomarker Activity (AID 2283003); details: primary human endothelial cells (HUVEC); actives raise or lower the signal
How it was run: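 Using DMSO as baseline, bidirectional curve fitting was applied to ICAM-1 ELISA signals from HUVEC in the 3C system, measured 24 h after compound addition.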

[13] = target: human Retinoic Acid Receptor beta (RARb), RARB (gene 5915) (UniProt P10826); assay: ATG_RARb_TRANS: Attagene TRANS-FACTORIAL HepG2 Assay for human Retinoic Acid Receptor beta (AID 2283004; active = hit-call score of the fitted dose curve at least 0.9, where 1 is the maximum)
How it was run: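 HepG2 cells were transiently transfected with GAL4-UAS reporter units that report activity of exogenous chimeric NR-Gal4 proteins, then exposed to compound for 24 h. Reporter mRNA was quantified by RT-PCR with capillary electrophoresis fluorescence, as gain of signal over DMSO.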

[14] = target: Retinoic acid receptor alpha (Homo sapiens) (UniProt P10276); assay: ATG_RARa_TRANS: Attagene TRANS-FACTORIAL HepG2 Assay for human Retinoic Acid Receptor alpha (RARa) (AID 2283005; active = hit-call score of the fitted dose curve at least 0.9, where 1 is the maximum)
How it was run: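 HepG2 transiently transfected with multiplex GAL4-UAS reporter units including a human RARa–GAL4 chimera; 24 h compound exposure. Reporter mRNA quantified by RT-PCR, 6-FAM labeling and capillary electrophoresis; gain of signal versus DMSO.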

[15] = BSK_3C_Proliferation: Cell Proliferation Assessment in the BioMAP Diversity Plus: 3C Assay (AID 2283006); details: primary human endothelial cells (HUVEC);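 for AC50: potency may reflect either rise or fall in cell number versus DMSO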
How it was run: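 Measured here: sulforhodamine B (0.1%) staining of TCA-fixed sub-confluent umbilical vein endothelial cultures 48 h post-dosing, absorbance 560 nm. DMSO served as negative control and baseline; both signal gain and loss were modelled.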

[16] = target: Peroxisome proliferator-activated receptor gamma (Homo sapiens) (UniProt P37231); assay: ATG_PPARg_TRANS: Attagene TRANS-FACTORIAL HepG2 Assay for human Peroxisome Proliferator-activated Receptor-gamma (PPARg) (AID 2283007; active = hit-call score of the fitted dose curve at least 0.9, where 1 is the maximum)
How it was run: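 Multiplexed reporter transcription units in HepG2, 24 h dosing, reporter transcripts quantified by fluorescent RT-PCR and capillary electrophoresis. Increase over DMSO scored.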

[17] = target: Nuclear receptor subfamily 1 group I member 2 (Homo sapiens) (UniProt O75469); assay: ATG_PXR_TRANS: Attagene TRANS-FACTORIAL HepG2 Assay for human Pregnane X Receptor (PXR) (AID 2283008; active = hit-call score of the fitted dose curve at least 0.9, where 1 is the maximum)
How it was run: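 HepG2 transfected (FuGene 6) with GAL4-UAS reporter units + PXR-Gal4 chimera; dosed 24 h. Total RNA → oligo(dT) RT → PCR → 6-FAM primer extension → HpaI cut → CE. Gain-of-signal vs DMSO.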

[18] = target: human Retinoic Acid Receptor gamma (RARg), RARG (gene 5916) (UniProt P13631); assay: ATG_RARg_TRANS: Attagene TRANS-FACTORIAL HepG2 Assay for human Retinoic Acid Receptor gamma (RARg) (AID 2283009; active = hit-call score of the fitted dose curve at least 0.9, where 1 is the maximum)
How it was run: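 Gain-of-signal relative to DMSO is reported from fluorescent capillary electrophoresis of RT-PCR reporter products. These came from HepG2 cells expressing transfected RARg-GAL4 chimeras with UAS reporters, harvested 24 h after dosing.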

[19] = ATG_NF_kB_CIS: Attagene CIS-FACTORIAL HepG2 Assay for human Nuclear Factor Kappa B (NF-kB) (AID 2282991); details: HepG2 Attagene cis-factorial NF-kB reporter mRNA; actives raise or lower the signal
How it was run: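 HepG2, transient multi-reporter transfection, cis promoter elements (endogenous TFs). 24 h exposure. Total RNA → RT → PCR → 6-FAM label → HpaI → CE. Gain/loss vs DMSO.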

Measured: AC50

Chain of human Peroxisome Proliferator-activated Receptor delta (PPARd), PPARD (gene 5467) (Q03181 whole entry, looked up, the tested form may be a part): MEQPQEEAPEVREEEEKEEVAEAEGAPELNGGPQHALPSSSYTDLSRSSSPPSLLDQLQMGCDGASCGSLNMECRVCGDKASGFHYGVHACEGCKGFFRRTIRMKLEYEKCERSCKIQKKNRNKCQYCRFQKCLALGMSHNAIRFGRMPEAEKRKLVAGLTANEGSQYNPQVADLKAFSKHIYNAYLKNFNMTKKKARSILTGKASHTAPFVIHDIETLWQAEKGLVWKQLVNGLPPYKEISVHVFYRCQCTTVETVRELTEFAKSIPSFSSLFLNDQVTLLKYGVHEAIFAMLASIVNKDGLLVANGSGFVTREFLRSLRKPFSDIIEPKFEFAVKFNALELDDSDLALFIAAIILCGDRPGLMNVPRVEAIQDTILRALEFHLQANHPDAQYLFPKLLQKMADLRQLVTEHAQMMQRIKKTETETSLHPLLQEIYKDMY
Chain of Nuclear respiratory factor 1 (Homo sapiens) (Q16656 whole entry, looked up): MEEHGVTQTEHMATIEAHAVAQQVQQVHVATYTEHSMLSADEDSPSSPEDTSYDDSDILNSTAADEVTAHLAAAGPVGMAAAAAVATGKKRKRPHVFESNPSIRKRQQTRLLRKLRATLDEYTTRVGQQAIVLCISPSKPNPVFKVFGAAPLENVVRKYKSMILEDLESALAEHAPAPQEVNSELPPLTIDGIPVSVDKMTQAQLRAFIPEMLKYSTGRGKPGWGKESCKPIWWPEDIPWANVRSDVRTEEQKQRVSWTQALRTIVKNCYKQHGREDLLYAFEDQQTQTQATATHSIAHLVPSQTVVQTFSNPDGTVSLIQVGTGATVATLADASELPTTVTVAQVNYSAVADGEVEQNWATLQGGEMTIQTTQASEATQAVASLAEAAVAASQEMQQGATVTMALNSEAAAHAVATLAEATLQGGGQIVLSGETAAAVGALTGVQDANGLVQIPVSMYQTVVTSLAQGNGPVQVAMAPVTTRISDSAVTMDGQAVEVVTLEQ
Chain of Nuclear receptor subfamily 1 group I member 2 (Homo sapiens) (O75469 whole entry, looked up, the tested form may be a part): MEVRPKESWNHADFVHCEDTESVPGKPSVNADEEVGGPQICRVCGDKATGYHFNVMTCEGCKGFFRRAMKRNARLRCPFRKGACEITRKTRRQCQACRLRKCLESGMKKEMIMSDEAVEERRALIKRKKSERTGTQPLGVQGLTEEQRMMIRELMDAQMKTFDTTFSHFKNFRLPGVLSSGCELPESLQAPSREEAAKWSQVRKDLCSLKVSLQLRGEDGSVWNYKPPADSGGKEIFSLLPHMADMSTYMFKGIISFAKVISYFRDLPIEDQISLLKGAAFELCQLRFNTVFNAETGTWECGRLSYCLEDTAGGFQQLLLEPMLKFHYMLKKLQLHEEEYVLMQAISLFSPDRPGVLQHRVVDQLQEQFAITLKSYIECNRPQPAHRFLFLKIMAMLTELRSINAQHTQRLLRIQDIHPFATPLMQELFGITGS
Chain of Cellular tumor antigen p53 (Homo sapiens) (P04637 whole entry, looked up, the tested form may be a part): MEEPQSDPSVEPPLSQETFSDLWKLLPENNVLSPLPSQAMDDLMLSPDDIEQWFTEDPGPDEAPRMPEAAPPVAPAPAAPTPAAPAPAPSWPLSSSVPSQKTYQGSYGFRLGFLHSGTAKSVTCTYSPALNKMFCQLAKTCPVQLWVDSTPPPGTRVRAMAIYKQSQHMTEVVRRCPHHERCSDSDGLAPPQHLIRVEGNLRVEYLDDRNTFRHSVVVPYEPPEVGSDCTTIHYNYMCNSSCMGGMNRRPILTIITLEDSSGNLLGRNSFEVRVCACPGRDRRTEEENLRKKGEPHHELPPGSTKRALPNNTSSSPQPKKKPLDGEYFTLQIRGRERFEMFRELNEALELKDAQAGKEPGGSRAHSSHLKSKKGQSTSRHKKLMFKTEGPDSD
Chain of human Retinoic Acid Receptor beta (RARb), RARB (gene 5915) (P10826 whole entry, looked up, the tested form may be a part): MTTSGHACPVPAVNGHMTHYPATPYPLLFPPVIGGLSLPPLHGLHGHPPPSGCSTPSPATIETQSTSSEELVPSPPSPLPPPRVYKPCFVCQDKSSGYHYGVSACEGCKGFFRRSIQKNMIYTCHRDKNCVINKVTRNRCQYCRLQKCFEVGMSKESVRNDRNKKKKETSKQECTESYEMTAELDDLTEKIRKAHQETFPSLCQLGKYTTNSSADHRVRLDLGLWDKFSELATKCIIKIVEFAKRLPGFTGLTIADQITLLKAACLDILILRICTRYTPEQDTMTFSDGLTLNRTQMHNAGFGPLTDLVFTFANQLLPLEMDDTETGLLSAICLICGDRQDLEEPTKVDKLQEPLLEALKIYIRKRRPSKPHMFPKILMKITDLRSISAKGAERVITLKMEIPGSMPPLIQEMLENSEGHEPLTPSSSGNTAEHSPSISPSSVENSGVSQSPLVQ
Chain of Peroxisome proliferator-activated receptor gamma (Homo sapiens) (P37231 whole entry, looked up): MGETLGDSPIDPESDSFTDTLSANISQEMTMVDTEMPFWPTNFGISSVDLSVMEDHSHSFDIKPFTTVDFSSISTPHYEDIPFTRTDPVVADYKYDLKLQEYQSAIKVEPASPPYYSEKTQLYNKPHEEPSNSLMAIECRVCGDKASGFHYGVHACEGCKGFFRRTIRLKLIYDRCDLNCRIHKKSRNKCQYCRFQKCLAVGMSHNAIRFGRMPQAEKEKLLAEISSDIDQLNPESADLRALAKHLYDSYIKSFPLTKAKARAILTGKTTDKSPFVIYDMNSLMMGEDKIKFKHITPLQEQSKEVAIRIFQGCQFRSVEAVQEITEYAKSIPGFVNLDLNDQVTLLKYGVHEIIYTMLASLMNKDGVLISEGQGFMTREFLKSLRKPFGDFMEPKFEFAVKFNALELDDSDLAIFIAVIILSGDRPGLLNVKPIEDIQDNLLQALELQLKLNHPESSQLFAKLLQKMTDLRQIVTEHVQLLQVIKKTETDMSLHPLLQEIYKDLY
Chain of Retinoic acid receptor alpha (Homo sapiens) (P10276 whole entry, looked up, the tested form may be a part): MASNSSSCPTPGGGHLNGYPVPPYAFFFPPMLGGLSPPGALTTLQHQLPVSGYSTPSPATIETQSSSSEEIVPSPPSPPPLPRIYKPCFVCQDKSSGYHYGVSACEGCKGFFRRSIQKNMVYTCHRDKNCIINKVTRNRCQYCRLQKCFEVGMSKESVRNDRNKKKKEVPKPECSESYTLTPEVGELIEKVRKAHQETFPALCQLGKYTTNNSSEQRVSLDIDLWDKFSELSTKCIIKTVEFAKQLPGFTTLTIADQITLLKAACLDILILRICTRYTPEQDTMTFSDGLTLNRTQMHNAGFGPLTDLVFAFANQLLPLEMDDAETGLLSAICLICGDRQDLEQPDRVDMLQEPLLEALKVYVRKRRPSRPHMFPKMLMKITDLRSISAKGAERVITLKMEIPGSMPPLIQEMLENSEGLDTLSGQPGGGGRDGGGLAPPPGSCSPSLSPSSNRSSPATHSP
Chain of human Retinoic Acid Receptor gamma (RARg), RARG (gene 5916) (P13631 whole entry, looked up, the tested form may be a part): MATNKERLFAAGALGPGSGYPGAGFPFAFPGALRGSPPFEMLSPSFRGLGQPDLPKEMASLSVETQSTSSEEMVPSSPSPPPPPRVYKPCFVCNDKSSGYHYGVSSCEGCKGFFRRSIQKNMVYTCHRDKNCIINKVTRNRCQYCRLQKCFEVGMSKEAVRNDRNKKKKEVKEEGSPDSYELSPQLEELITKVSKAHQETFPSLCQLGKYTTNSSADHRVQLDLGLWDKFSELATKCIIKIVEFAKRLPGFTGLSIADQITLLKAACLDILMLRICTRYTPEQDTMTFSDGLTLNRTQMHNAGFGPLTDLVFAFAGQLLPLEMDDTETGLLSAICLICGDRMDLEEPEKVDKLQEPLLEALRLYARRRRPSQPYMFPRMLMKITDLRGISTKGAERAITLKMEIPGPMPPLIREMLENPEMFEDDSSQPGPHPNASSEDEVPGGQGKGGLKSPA
Chain of human Peroxisome Proliferator-activated Receptor alpha (PPARa), PPARA (gene 5465) (Q07869 whole entry, looked up, the tested form may be a part): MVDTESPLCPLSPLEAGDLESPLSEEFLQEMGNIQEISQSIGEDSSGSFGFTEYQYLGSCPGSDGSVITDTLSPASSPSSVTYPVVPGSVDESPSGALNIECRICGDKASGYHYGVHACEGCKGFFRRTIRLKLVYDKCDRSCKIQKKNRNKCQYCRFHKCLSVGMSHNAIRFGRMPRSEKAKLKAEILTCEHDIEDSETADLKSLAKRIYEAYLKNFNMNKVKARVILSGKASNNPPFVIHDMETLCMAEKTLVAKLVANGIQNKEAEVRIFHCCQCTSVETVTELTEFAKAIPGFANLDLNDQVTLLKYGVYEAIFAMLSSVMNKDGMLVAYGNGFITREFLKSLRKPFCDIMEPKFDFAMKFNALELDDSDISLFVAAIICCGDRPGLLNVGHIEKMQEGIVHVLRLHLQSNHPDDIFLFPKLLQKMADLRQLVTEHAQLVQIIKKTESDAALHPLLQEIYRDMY

CC1(c2ccc(Oc3ccccc3)cc2)OC(=O)N(Nc2ccccc2)C1=O (stereo unspecified)
active: [3] 1.61 µM | [4] 2.01 µM | [6] 29.5 µM | [7] 25.9 µM | [8] 33 µM | [9] 16.5 µM | [15] 14 µM
not listed: [19]
inactive: all other assays above

CN1CSC(=S)N(C)C1
active: [2] 69.1 µM | [3] 21.7 µM | [4] 24.6 µM | [8] 21.5 µM | [9] 20.9 µM | [15] 26.6 µM
not listed: [11] | [12] | [14] | [17] | [18]
inactive: all other assays above

O=C(NC(=O)c1c(F)cccc1F)Nc1ccc(OC(F)(F)C(F)OC(F)(F)F)c(Cl)c1 (stereo unspecified)
active: [3] 13.8 µM | [4] 19.9 µM
not listed: [5] | [10] | [12] | [13] | [14] | [17] | [18]
inactive: all other assays above

CCOCN(C(=O)CCl)c1c(C)cccc1CC
active: [3] 1.21 µM | [8] 14.3 µM | [9] 35.3 µM | [15] 15.5 µM | [16] 1.23 µM
not listed: [11] | [12] | [13] | [18]
inactive: all other assays above

CC[C@H](C)[C@H]1O[C@]2(C=C[C@@H]1C)C[C@@H]1C[C@@H](C/C=C(\C)[C@@H](O[C@H]3C[C@H](OC)[C@@H](O[C@H]4C[C@H](OC)[C@@H](O)[C@H](C)O4)[C@H](C)O3)[C@@H](C)/C=C/C=C3\CO[C@@H]4[C@H](O)C(C)=C[C@@H](C(=O)O1)[C@]34O)O2 (tested in a mixture with another compound)
active: [6] 12 µM | [7] 5.44 µM | [8] 9.38 µM | [9] 9.57 µM | [15] 4.78 µM
not listed: [10] | [11] | [12] | [16] | [17]
inactive: all other assays above

O=C(Nc1ccccc1)Nc1cnns1
active: [2] 80.9 µM | [3] 50 µM | [4] 71.8 µM | [15] 20 µM
not listed: [10] | [12] | [18]
inactive: all other assays above

COC(=O)c1ccccc1S(=O)(=O)NC(=O)Nc1nc(C)nc(OC)n1
active: [3] 31.3 µM | [4] 36 µM
inactive: [1] | [2] | [3] | [4] | [5] | [6] | [7] | [8] | [9] | [10] | [13] | [14] | [15] | [17] | [18]

Clc1ccccc1-c1nnc(-c2ccccc2Cl)nn1
active: [3] 13.6 µM | [15] 11.7 µM | [16] 64.7 µM
not listed: [5] | [10] | [13] | [19]
inactive: all other assays above
